Compound activity as filed in PubChem BioAssay.
Sampled rows, rich in hits. Any-hit rate of the full collection: about 3.1%.
BRCA1 expr act: qHTS Assay to Identify Small Molecule Activators of BRCA1 Expression. MCF7-BRCA1-FFLuc reporter, luminescence, 48 h; response scale: scaled: vehicle 0%, 10 µM genistein 100%. Potency, µM (top dose mostly 46.1 µM), actives largely listed as activators. hit rate 1.1% among 380,000. AID 624202, 2012; note: nearly all actives have a fitted effect of over 80% in size
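Cells: MCF7-BRCA1-FFLuc, 2000/well. Exposure: 48 h, 37 °C, 5% CO2. Read: luminescence, 15 min post-substrate. Controls: genistein 10 microM (maximal activation), DMSO (neutral).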
IL2 activator: qHTS of IL-2 Activators. IL-2 activation reporter assay, cell-based qHTS; stimulated with anti-CD3/CD4/CD28 beads; in transgenic mouse T cells. activation, % (series mostly up to about 46 µM). hit rate 0.065% among 360,000; in the data active = activation above about 50%; inconclusive = mostly about 30% to 49%
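Unstimulated transgenic mouse T cells preincubated 60 min with compound, then stimulated with anti-CD3/anti-CD4-coated beads plus anti-CD28 for 18 h at 37 degrees C. IL-2 response read as EGFP and DsRed fluorescence by plate cytometry.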
Nrf2 activator: qHTS of Nrf2 Activators. AREc32 ARE-luciferase reporter (MCF7-derived line), luminescence, 24 h. Potency, µM (doses to about 46.1 µM), actives largely listed as activators. hit rate 0.31% among 410,000. AID 624171, 2012; note: nearly all actives have a fitted effect of over 65% in size
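AREc32 cells carrying an ARE-driven firefly luciferase, 1000 cells/well in OPTI-MEM with 5% FBS, dosed after overnight attachment and incubated 24 hr at 37 deg C. Steady-Glo luminescence read after 30 min at RT.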
ELG1 repair inh: qHTS screen for small molecules that inhibit ELG1-dependent DNA repair in human embryonic kidney (HEK293T) cells expressing luciferase-tagged ELG1; HEK293T ELG1-luciferase reporter, luminescence, 16 h; DNA damage induced by 5-fluorouridine; Potency, µM (top dose mostly 46.1 µM), usual class: inhibitors; hit rate 2.3% among 330,000; AID 504467, 2011; note: nearly all actives have a fitted effect of over 55% in size
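In this reporter screen, reduction of luminescence relative to DMSO vehicle indicated activity. Compounds and 5-fluorouridine were added together to 2,000 cells per well, incubated for 16 hr at 37 °C, then developed with ONE-Glo.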
ELG1 FLuc counter: qHTS screen for small molecules that inhibit ELG1-dependent DNA repair: Hit Confirmation in Cell-Based Luciferin Assay | shares compounds with ELG1 repair inh | AID 624247, 2012 | Potency, µM (titrated, usually from 46.1 µM), actives largely listed as inhibitors | hit rate 3% among 350 | cell-free firefly luciferase luminescence counter-screen, ViewLux
ELG1-Luc inh: HTS assay for small molecules that inhibit ELG1-dependent DNA repair in human embryonic kidney (HEK293T) cells expressing luciferase-tagged ELG1: Hit Confirmation. hit rate 68% among 670. Potency, µM (top dose mostly 46.1 µM), hits mostly inhibitors. HEK293T ELG1-luciferase levels, luminescence; cells co-treated with 5-fluorouridine. shares compounds with ELG1 repair inh; note: nearly all actives have a fitted effect of over 55% in size
ELG1 MMS Luc: inhibits ELG1-dependent repair under MMS stimulation in HEK293T cells | shares compounds with ELG1 repair inh | HEK293T luciferase-tagged ELG1 level, MMS stimulated | Potency, µM (doses to about 46.1 µM), actives largely listed as inhibitors | hit rate 53% among 670 | AID 624249; note: nearly all actives have a fitted effect of over 60% in size
ELG1 5-FU: qHTS screen for small molecules that inhibit ELG1-dependent DNA repair: Hit Confirmation with 5FU Viability; shares compounds with ELG1 repair inh; cell viability with 5-FU, ELG1-dependent repair; Potency, µM (top dose mostly 46.1 µM), hits mostly cytotoxic; 670 tested, under 10 active; AID 624250, 2012;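 note: ELG1-luc HEK293T cells cotreated with 5-fluorouridine at 10 µM final; viability measured 16 h after compound addition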
ELG1 MMS cell: qHTS screen for small molecules that inhibit ELG1-dependent DNA repair: Hit Confirmation with MMS Viability | shares compounds with ELG1 repair inh | Potency, µM (top dose mostly 46.1 µM), hits mostly cytotoxic | hit rate 33% among 670 | Cell viability with MMS, ELG1-dependent DNA repair;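 note: ELG1-luc HEK293T cells co-treated with 10 µM MMS; viability read 16 h after compound addition; nearly all actives have a fitted effect of over 60% in size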
Cell viab unstim: qHTS screen for small molecules that inhibit ELG1-dependent DNA repair: Hit Confirmation with Unstimulated Viability Assay; shares compounds with ELG1 repair inh; cell viability counter-screen, unstimulated, luminescence; Potency, µM (titrated, usually from 45.9 µM), most hits filed as cytotoxic; hit rate 8% among 900; AID 624252, 2012;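 note: compound exposure lasted 16 hours before reading; nearly all actives have a fitted effect of over 55% in size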
FLuc enzyme: qHTS screen for small molecules that inhibit ELG1-dependent DNA repair: Hit Confirmation in Biochemical Luciferin Assay | shares compounds with ELG1 repair inh | purified firefly luciferase, luminescence counter-screen | Potency, µM (doses to about 57.5 µM), usual class: inhibitors | hit rate 10% among 350
Of the large screens only hits and unclear results are named; the others gave an inactive call (follow-up assays come after a bar, where shown). Unless noted, calls come from the whole dose curve; as a rule, active = well fitted curve in the direction sought with a large enough effect; inconclusive = small, poorly fitted or top-dose-only effect, or another doubt; inactive = no such curve, though single readings can be large; an effect the other way counts as inactive or inconclusive.

COc1cccc(N/C(N)=N/c2nc(CSc3ccccn3)cc(=O)[nH]2)c1	none (no result: BRCA1 expr act, IL2 activator, Nrf2 activator)
Cc1cccc(CSc2ncc(Cl)c(C(=O)Nc3sc4c(c3C#N)CCCC4)n2)c1	none (no result: IL2 activator, ELG1 repair inh)
O=C(C1=C[C@H](c2ccc(Br)cc2)C[C@H](OCc2ccc(CO)cc2)O1)N1CCN(Cc2ccc3c(c2)OCO3)CC1	ELG1 repair inh 9.2µM | ELG1 FLuc counter inconclusive | ELG1-Luc inh 7.9µM | ELG1 MMS Luc inconclusive | ELG1 5-FU inconclusive | ELG1 MMS cell inactive | Cell viab unstim inconclusive | FLuc enzyme inactive
COc1ccc2nc(Nc3nc(CSc4nnnn4-c4ccccc4)cc(=O)[nH]3)nc(C)c2c1	none
O=C(COC(=O)c1cccc2c1C(=O)c1ccccc1C2=O)NC1CCCCC1	ELG1 repair inh inconclusive
Cn1c(=O)c(Oc2ccc(Cl)cc2)c(O)c2ccccc21	none
Cc1nc(C)c(-c2csc(NCc3ccco3)n2)s1	BRCA1 expr act inconclusive, ELG1 repair inh inconclusive
COc1ccc(NC(=O)c2cc(-c3cc(OC)c(OC)c(OC)c3)nc3ccccc23)cc1OC	ELG1 repair inh 1.8µM | ELG1-Luc inh 1.1µM | ELG1 MMS Luc 20µM | ELG1 5-FU inconclusive | ELG1 MMS cell inconclusive | Cell viab unstim inactive
Nc1c(-c2nc(-c3ccccc3Cl)no2)nnn1-c1ccccc1F	none (no result: BRCA1 expr act, IL2 activator, ELG1 repair inh)
Cc1ccc(-n2c(=O)c3c(c4cc(C)ccc4n3C)n(CC(=O)Nc3ccc(F)cc3)c2=O)cc1	none (no result: IL2 activator, ELG1 repair inh)
CCOc1ccc(-n2c(SCc3cc(=O)oc4cc(C)ccc34)nnc2-c2cccnc2)cc1	none
COc1ccccc1/C=C/c1nc2ccccc2s1	none (no result: IL2 activator, Nrf2 activator, ELG1 repair inh) | Cell viab unstim inactive
O=C(N[C@H]1/C=C\[C@@H](O)CCCC1)OCc1ccccc1	BRCA1 expr act 4.5µM, ELG1 repair inh inconclusive | Cell viab unstim inactive
CCOC(=O)c1c(NC(=O)C[n+]2ccc(N(C)C)cc2)sc(C)c1C	ELG1 repair inh 4.1µM | ELG1-Luc inh inactive | ELG1 MMS Luc inactive | ELG1 5-FU inactive | ELG1 MMS cell inactive | Cell viab unstim inconclusive
COc1ccc(-c2ccc(C(=O)Nc3cccc(F)c3)c3occc23)c(C)c1	BRCA1 expr act inconclusive (no result: ELG1 repair inh)
COc1ccc(NC(=O)c2csc(Cc3ccc(Cl)cc3)n2)cc1	ELG1 repair inh inconclusive
CCN1C(=O)[C@@H]2[C@@H](c3ccc(-c4ccc(Cl)c(Cl)c4)cc3)N3CCC[C@@]3(C(=O)OC)[C@@H]2C1=O	ELG1 repair inh 2.3µM | ELG1-Luc inh 6.3µM | ELG1 MMS Luc 8.9µM | ELG1 5-FU inconclusive | ELG1 MMS cell 10µM | Cell viab unstim inconclusive
CCCCCn1c(=O)[nH]c2cc(C(=O)N3CCN(Cc4ccc5c(c4)OCO5)CC3)ccc2c1=O	ELG1 repair inh 0.46µM | ELG1 FLuc counter inactive | ELG1-Luc inh inconclusive | ELG1 MMS Luc 0.22µM | ELG1 5-FU inactive | ELG1 MMS cell 0.22µM | Cell viab unstim inconclusive | FLuc enzyme inactive
Cc1nc(-c2cccc(NC(=O)c3ccc(Cl)c(S(=O)(=O)N4CCCC4)c3)c2)cs1	none (no result: ELG1 repair inh)
